Among the data in PubChem BioAssay (EPA / NIEHS) are outcome and AC50 values, retold here.

Records with an inconclusive call do not appear. Activity calls are given as the source filed them. How the source made its calls: active means hit-call score of the fitted dose curve at least 0.9, where 1 is the maximum; inconclusive means response in the unintended direction; inactive means score below 0.9.

Assay [1] concerns the target Tyrosine-protein phosphatase non-receptor type 14 (Homo sapiens) (UniProt Q15678). Nature of the assay: NVS_ENZ_hPTPN14: NovaScreen (NVS) Enzymatic Assay for human Protein Tyrosine Phosphatase Non-receptor Type 14 (PTPN14) (AID 2283206). An outline of the steps: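 Cell-free recombinant human PTPN14 with fluorescent substrate, read 0.5 h after dosing by fluorescence and electrophoretic mobility shift separating substrate from product. Primary screen at 25 uM in duplicate; hits run to 50 uM maximum; loss of signal versus DMSO.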

Assay [2] concerns the target human Protein Tyrosine Phosphatase Non-receptor Type 4 (PTPN4), PTPN4 (gene 5775) (UniProt P29074). The experiment in a line: NVS_ENZ_hPTPN4: NovaScreen (NVS) Enzymatic Assay for human Protein Tyrosine Phosphatase Non-receptor Type 4 (PTPN4) (AID 2283208). The procedure:
NVS_ENZ_hPTPN4 is a biochemical, single-readout assay that uses extracted gene-proteins from SF9 in a cell-free assay. Measurements were taken 1.33 hours after chemical dosing in a 384-well plate.NVS_ENZ_hPTPN4 is one of one assay component(s) measured or calculated from the NVS_ENZ_hPTPN4 assay. It is designed to make measurements of enzyme activity, a form of enzyme reporter, as detected with fluorescence intensity signals by Fluorescence and electrophoretic mobility shift technology.Data from the assay component NVS_ENZ_hPTPN4 was analyzed into 1 assay endpoint. This assay endpoint, NVS_ENZ_hPTPN4, was analyzed in the positive analysis fitting direction relative to DMSO as the negative control and baseline of activity. Using a type of enzyme reporter, loss-of-signal activity can be used to understand changes in the enzymatic activity as they relate to the gene PTPN4. Furthermore, this assay endpoint can be referred to as a primary readout, because this assay has produced multiple assay endpoints where this one serves a enzymatic activity function. To generalize the intended target to other relatable targets, this assay endpoint is annotated to the phosphatase intended target family, where the subfamily is non-receptor tyrosine phosphatase.
Binding assays used specific radioligands (tritiated, iodinated) with non-radioactive competitive displacement ligands in agonist or antagonist protocols (as indicated) and various reference compounds and inhibitors to titrate specific binding to receptors and transporters. Most enzyme assays (CYPs, kinases, phosphatases, proteases, HDACs) used recombinant protein and specific substrates (fluorescence mostly, some colorimetric and radioactive) and inhibitors, followed by a biochemical separation of substrate and product. All assays for the biochemical HTS were initially run in duplicate at a single concentration (10 uM for CYP450 assays and 25 uM for all others). Assay-chemical combinations meeting a pre-defined threshold (e.g., 30% inhibition and other criteria defined below) were then run in singleton concentration-response format with maximum concentration of 20 uM for CYPs and 50 uM for all others. Each assay was run with positive and negative controls, and concurrent controls on every plate. The follow-up (secondary) screen tested active chemical-pairs in concentration series, as well as a few additional assays not tested in the primary screen, some selected negative inactives, and several cases re-run in the concentration series for confirmatory purposes.

The target of assay [3] is Tyrosine-protein phosphatase non-receptor type 11 (Homo sapiens) (UniProt Q06124). Nature of the assay: NVS_ENZ_hPTPN11: NovaScreen (NVS) Enzymatic Assay for human Protein Tyrosine Phosphatase Non-receptor Type 11 (PTPN11) (AID 2283202). The procedure: NVS_ENZ_hPTPN11 is a biochemical, single-readout assay that uses extracted gene-proteins in a cell-free assay. Measurements were taken 0.5 hour after chemical dosing in a 384-well plate.NVS_ENZ_hPTPN11 is one of one assay component(s) measured or calculated from the NVS_ENZ_hPTPN11 assay. It is designed to make measurements of enzyme activity, a form of enzyme reporter, as detected with fluorescence intensity signals by Fluorescence and electrophoretic mobility shift technology.Data from the assay component NVS_ENZ_hPTPN11 was analyzed into 1 assay endpoint. This assay endpoint, NVS_ENZ_hPTPN11, was analyzed in the positive analysis fitting direction relative to DMSO as the negative control and baseline of activity. Using a type of enzyme reporter, loss-of-signal activity can be used to understand changes in the enzymatic activity as they relate to the gene PTPN11. Furthermore, this assay endpoint can be referred to as a primary readout, because this assay has produced multiple assay endpoints where this one serves a enzymatic activity function. To generalize the intended target to other relatable targets, this assay endpoint is annotated to the phosphatase intended target family, where the subfamily is non-receptor tyrosine phosphatase. […]

For assay [4], the target named is Tyrosine-protein phosphatase non-receptor type 12 (Homo sapiens) (UniProt Q05209). Nature of the assay: NVS_ENZ_hPTPN12: NovaScreen (NVS) Enzymatic Assay for human Protein Tyrosine Phosphatase Non-receptor Type 12 (PTPN12) (AID 2283204). In a few lines:
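Single-concentration duplicates (25 uM) preceded singleton concentration-response up to 50 uM for chemicals passing threshold. Cell-free recombinant PTPN12 activity was read 1.33 h after dosing via fluorescence after mobility-shift separation; loss of signal versus DMSO.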

The target of assay [5] is human Protein Tyrosine Phosphatase Non-receptor Type 1 (PTPN1), PTPN1 (gene 5770) (UniProt P18031). The experiment in a line: NVS_ENZ_hPTPN1: NovaScreen (NVS) Enzymatic Assay for human Protein Tyrosine Phosphatase Non-receptor Type 1 (PTPN1) (AID 2283201). In a few lines:
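Cell-free fluorogenic-substrate activity assay on recombinant enzyme, read 1.33 h after dosing by fluorescence and electrophoretic mobility shift; loss of signal vs DMSO baseline. Primary screen in duplicate at 25 uM, hits then run in concentration-response up to 50 uM.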

In assay [6] the target is Tyrosine-protein phosphatase non-receptor type 13 (Homo sapiens) (UniProt Q12923). Nature of the assay: NVS_ENZ_hPTPN13: NovaScreen (NVS) Enzymatic Assay for human Protein Tyrosine Phosphatase Non-receptor Type 13 (PTPN13) (AID 2283205). An outline of the steps: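 Cell-free assay of recombinant human PTPN13 with a fluorescent substrate, product separated by electrophoretic mobility shift and read 0.5 h after dosing. Primary screen at 25 uM in duplicate, then concentration-response up to 50 uM. Loss of signal fitted against DMSO.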
Tyrosine-protein phosphatase non-receptor type 13 (Homo sapiens), sequence (Q12923 whole entry, looked up): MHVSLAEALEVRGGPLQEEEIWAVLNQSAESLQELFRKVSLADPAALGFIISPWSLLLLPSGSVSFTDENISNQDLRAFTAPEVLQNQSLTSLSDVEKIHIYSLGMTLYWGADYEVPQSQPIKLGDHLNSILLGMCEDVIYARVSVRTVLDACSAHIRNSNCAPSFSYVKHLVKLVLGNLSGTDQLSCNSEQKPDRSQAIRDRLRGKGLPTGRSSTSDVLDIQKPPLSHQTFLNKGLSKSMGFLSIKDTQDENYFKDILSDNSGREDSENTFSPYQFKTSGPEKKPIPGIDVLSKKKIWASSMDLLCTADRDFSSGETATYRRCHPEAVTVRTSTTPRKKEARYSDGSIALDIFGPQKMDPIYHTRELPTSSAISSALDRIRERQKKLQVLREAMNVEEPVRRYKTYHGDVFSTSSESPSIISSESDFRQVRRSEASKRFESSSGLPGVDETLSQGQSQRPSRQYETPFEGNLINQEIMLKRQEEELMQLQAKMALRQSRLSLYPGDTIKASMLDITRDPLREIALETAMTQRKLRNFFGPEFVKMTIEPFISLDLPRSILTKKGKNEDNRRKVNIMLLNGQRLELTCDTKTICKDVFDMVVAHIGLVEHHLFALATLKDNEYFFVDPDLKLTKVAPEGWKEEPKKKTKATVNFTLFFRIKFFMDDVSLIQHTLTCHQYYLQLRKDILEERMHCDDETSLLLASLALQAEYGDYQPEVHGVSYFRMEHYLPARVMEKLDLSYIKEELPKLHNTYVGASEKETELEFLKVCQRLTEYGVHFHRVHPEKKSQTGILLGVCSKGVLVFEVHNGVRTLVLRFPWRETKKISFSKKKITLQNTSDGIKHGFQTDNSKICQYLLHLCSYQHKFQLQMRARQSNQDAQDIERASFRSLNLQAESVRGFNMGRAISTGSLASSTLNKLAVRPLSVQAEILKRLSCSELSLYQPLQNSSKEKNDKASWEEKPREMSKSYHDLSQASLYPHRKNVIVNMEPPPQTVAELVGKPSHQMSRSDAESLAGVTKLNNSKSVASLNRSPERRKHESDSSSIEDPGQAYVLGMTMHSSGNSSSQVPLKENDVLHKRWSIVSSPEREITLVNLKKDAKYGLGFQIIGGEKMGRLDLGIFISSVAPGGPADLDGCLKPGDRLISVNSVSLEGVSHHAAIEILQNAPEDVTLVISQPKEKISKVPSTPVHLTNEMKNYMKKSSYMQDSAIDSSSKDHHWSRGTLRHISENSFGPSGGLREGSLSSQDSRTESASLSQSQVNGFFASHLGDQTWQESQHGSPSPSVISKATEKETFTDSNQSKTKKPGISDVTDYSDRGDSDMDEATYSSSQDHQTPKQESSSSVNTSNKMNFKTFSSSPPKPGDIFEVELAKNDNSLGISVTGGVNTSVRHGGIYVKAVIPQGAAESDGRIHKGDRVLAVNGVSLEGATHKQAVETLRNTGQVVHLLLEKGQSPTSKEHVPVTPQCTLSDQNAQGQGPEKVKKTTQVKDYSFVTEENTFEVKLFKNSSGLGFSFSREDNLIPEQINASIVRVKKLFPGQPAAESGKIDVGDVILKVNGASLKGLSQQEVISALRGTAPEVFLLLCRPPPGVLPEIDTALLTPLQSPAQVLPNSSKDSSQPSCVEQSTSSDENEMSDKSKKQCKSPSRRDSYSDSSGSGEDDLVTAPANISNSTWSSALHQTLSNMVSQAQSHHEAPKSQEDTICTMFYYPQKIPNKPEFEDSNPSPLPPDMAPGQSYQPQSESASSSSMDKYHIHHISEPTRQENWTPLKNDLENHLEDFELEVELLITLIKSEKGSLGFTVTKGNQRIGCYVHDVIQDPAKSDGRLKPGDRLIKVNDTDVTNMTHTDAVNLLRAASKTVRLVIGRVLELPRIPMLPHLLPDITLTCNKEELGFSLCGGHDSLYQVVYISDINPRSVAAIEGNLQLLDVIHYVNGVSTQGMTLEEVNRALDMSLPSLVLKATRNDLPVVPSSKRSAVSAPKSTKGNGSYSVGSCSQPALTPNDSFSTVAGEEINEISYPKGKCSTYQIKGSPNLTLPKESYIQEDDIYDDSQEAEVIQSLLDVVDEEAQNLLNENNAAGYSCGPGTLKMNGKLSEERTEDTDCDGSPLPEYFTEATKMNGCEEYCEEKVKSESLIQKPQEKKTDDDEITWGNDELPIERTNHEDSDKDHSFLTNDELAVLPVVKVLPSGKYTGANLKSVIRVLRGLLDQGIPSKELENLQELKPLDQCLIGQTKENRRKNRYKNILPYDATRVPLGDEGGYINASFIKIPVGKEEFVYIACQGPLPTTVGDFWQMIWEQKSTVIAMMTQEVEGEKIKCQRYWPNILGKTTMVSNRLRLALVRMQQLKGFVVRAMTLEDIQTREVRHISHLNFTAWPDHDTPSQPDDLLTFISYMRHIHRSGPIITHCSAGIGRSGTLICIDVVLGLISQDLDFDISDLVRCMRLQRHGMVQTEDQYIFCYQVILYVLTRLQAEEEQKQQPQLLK

Assay [7] concerns the target human Protein Tyrosine Phosphatase Non-receptor Type 9 (PTPN9), PTPN9 (gene 5780) (UniProt P43378). The experiment in a line: NVS_ENZ_hPTPN9: NovaScreen (NVS) Enzymatic Assay for human Protein Tyrosine Phosphatase Non-receptor Type 9 (PTPN9) (AID 2283209). An outline of the steps:
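Sf9-expressed enzyme in a cell-free assay, fluorescence read 1.33 h after dosing with mobility-shift separation of substrate and product. Tested at 25 uM in duplicate, then up to 50 uM; signal loss versus DMSO.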

The target of assay [8] is human Protein Tyrosine Phosphatase Receptor Type B (PTPRB), PTPRB (gene 5787) (UniProt P23467). The experiment in a line: NVS_ENZ_hPTPRB: NovaScreen (NVS) Enzymatic Assay for human Protein Tyrosine Phosphatase Receptor Type B (PTPRB) (AID 2283211). An outline of the steps: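 Recombinant human PTPRB with a fluorescent substrate, product separated by electrophoretic mobility shift; read 1 h after dosing. Primary screen in duplicate at 25 uM; actives then retested in concentration series; loss of signal versus DMSO.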

For assay [9], the target named is human Protein Tyrosine Phosphatase Non-receptor Type 6 (PTPN6), PTPN6 (gene 5777) (UniProt P29350). Nature of the assay: NVS_ENZ_hPTPN6: NovaScreen (NVS) Enzymatic Assay for human Protein Tyrosine Phosphatase Non-receptor Type 6 (PTPN6) (AID 2283210). An outline of the steps:
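Cell-free assay with recombinant PTPN6 expressed in SF9 cells, fluorescent substrate, product separated from substrate by electrophoretic mobility shift; read 1.33 hours after dosing. Primary screen in duplicate at 25 uM, actives retested in concentration series; DMSO baseline.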

The target of assay [10] is human Protein Tyrosine Phosphatase Receptor Type F (PTPRF), PTPRF (gene 5792) (UniProt P10586). Nature of the assay: NVS_ENZ_hPTPRF: NovaScreen (NVS) Enzymatic Assay for human Protein Tyrosine Phosphatase Receptor Type F (PTPRF) (AID 2283213). In a few lines: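 Cell-free fluorescence enzyme assay with recombinant protein and substrate; product separated by electrophoretic mobility shift. Read 1 h after dosing, single 25 uM duplicate screen, then concentration-response up to 50 uM; loss of signal vs DMSO.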

Tyrosine-protein phosphatase non-receptor type 12 (Homo sapiens), sequence (Q05209 whole entry, looked up): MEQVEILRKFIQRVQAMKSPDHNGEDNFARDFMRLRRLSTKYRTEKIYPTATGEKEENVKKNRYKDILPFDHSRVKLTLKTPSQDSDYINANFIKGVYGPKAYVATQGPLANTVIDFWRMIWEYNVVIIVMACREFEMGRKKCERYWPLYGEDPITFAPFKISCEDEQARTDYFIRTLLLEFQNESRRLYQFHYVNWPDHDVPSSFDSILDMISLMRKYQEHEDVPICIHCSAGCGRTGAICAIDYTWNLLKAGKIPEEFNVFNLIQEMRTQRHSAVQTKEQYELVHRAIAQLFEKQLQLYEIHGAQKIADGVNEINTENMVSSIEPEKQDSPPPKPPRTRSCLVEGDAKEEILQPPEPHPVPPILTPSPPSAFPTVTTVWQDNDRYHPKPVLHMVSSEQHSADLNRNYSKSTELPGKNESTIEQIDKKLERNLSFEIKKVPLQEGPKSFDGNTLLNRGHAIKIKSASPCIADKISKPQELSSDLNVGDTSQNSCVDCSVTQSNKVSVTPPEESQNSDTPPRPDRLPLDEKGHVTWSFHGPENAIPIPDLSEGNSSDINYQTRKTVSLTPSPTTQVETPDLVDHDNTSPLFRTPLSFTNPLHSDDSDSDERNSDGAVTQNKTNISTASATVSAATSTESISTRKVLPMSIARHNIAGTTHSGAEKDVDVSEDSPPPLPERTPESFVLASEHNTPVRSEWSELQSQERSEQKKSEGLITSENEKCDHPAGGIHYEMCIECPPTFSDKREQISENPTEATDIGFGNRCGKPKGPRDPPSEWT
human Protein Tyrosine Phosphatase Non-receptor Type 1 (PTPN1), PTPN1 (gene 5770), sequence (P18031 whole entry, looked up): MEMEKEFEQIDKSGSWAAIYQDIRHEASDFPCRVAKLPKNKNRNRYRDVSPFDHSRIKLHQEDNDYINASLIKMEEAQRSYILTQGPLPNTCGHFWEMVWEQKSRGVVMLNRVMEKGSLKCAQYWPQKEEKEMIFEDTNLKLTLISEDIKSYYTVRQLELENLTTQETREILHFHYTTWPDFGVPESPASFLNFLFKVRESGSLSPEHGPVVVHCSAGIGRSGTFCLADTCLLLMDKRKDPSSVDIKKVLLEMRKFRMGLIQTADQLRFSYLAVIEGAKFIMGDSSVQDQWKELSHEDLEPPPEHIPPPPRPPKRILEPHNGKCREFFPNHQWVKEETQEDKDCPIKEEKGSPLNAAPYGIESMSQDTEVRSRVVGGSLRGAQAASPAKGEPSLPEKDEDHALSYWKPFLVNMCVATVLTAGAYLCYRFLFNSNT
human Protein Tyrosine Phosphatase Non-receptor Type 4 (PTPN4), PTPN4 (gene 5775), sequence (P29074 whole entry, looked up): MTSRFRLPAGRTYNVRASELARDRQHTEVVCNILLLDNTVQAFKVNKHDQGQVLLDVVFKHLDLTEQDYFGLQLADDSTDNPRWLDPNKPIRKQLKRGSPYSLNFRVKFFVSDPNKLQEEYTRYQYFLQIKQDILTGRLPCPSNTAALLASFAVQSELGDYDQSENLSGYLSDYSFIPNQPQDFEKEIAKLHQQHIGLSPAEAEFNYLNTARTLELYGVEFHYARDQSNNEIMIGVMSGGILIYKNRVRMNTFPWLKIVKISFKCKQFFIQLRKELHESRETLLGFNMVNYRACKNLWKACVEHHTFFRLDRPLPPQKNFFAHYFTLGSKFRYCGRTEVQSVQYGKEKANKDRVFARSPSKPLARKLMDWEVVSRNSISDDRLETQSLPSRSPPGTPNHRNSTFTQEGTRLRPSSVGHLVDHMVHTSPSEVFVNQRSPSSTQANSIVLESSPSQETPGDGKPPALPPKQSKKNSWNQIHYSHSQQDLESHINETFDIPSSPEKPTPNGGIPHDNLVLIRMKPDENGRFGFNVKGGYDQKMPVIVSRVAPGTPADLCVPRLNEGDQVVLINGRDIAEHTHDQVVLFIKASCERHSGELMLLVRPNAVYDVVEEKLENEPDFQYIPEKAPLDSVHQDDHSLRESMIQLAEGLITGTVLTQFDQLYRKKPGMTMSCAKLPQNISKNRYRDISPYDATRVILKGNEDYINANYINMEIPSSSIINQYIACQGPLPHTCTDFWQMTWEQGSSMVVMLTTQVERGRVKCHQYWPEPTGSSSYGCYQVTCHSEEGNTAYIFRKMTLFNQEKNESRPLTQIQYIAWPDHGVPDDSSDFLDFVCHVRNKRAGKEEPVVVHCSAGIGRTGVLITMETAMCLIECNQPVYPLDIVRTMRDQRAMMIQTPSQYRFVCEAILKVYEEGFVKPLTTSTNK

As for `CC(=O)CC(C)(C)O`, the outcome in assay [1] was inactive.

As for `CN1CCC[C@H]1c1cccnc1`, in [2], the call was inactive.

In the case of `ClC1=C(Cl)C(Cl)(Cl)C(Cl)=C1Cl`, the outcome in assay [3], in assay [4] and in assay [2] was inactive.

Take `O=c1c(-c2ccc(O)cc2)coc2cc(O)ccc12`: the compound was called inactive in [4] and in assay [1].

As to `CCCCCCCC(=O)O`, the call in assay [5] was inactive.

Regarding `COCC(C)OCC(C)O` (stereo unspecified), the call in assay [4], in assay [6], in assay [2], in assay [7] and in assay [8] was inactive.

Regarding `CCCCCCCCCCCCc1ccccc1S(=O)(=O)O`, the AC50 – broadly, the concentration giving half of the maximal activity seen – in assay [5] is 15.5 µM (active); in [3] it was 13.3 µM (active); in [4], 11.3 µM (active); in assay [6], 21.1 µM (active); in assay [1], 38.2 µM (active); in [2] it was 19.8 µM (active). In addition, the AC50 in assay [7] is 4.22 µM (active); in assay [9], 13.4 µM (active); in [8], 25 µM (active); in [10] it was 25 µM (active).

As for `CC[C@H](C)[C@@H](C(=O)O)n1sc2ccccc2c1=O`, in assay [2], the compound was classed as inactive.

`N#C[C@@H]1CC(F)(F)CN1C(=O)CNC1CC2CCC(C1)N2c1ncccn1` (stereo partly specified): in assay [2], the compound was classed as inactive.

Turning to `COc1ccc([N+](=O)[O-])cc1N`, the compound was called inactive in assay [9].

For the compound `NC(=O)N(O)[C@@H]1C=C[C@H](Oc2cccc(Oc3ccc(F)cc3)c2)C1`, the result in [7] was inactive.

With `CCN(CC)CCNc1ccc(CNC=O)c2sc3ccc(OC)cc3c(=O)c12`, the call in [6] and in [10] was inactive.

Turning to `Nc1cccc2c(N)cccc12`, in assay [10], the compound was classed as inactive.

`CCC(=C(c1ccc(O)cc1)c1ccc(OCCN(C)C)cc1)c1ccccc1`: the result in [5] was inactive.
